# Screening data (PubChem)
# KCNQ2 block: blocks the rat KCNQ2 potassium channel | O88943 | CHO-K1 KCNQ2, FluxOR thallium flux, 20 min; hits give low values | B-score at 10 µM | hit rate 1.1% among 310,000;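 active means fluorescence ratio B-score at most minus 3 library SDs, with starting brightness B-score within 2 library SDs, cut at about -5.5 in these data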
# Target sequence (O88943 whole entry, looked up): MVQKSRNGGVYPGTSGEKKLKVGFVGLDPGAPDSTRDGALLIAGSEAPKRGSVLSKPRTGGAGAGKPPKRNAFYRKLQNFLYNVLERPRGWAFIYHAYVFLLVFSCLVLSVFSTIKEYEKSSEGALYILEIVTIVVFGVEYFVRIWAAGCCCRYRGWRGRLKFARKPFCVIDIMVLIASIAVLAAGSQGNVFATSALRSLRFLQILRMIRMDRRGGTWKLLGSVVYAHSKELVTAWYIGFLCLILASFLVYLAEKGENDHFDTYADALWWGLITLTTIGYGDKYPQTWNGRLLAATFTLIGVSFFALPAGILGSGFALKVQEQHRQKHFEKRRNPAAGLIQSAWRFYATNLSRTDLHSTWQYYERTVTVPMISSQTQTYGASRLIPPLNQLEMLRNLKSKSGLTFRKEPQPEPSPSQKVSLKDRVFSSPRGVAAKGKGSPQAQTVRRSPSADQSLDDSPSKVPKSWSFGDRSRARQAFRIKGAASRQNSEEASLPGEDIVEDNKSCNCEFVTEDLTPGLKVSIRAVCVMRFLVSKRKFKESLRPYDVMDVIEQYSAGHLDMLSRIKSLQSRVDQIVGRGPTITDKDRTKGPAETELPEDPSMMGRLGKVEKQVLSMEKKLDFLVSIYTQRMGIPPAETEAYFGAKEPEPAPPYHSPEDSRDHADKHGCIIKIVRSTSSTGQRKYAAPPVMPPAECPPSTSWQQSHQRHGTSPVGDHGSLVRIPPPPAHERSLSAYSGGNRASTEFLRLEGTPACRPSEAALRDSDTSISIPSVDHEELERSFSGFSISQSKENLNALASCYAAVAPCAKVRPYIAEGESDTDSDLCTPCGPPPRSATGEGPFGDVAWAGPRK
# KCNQ2 enhance: KCNQ2 (rat) channel potentiation. O88943. CHO-K1 KCNQ2, FluxOR thallium flux fluorescence; hits give high values. B-score at 10 µM. hit rate 0.54% among 310,000;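 active means fluorescence ratio B-score at least 3 SD of library B-scores, with initial fluorescence B-score within 3 of them, cut at about 5.3 in these data; same plate scores as AID 2156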;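 further: B-score of peak minus minimum over baseline fluorescence ratio after K+ and Tl+ stimulus; positive B-score means potentiation of KCNQ2 with more thallium influx and brighter signal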
# Kir21 confirm: confirmation of mouse Kir2.1 potassium channel inhibitors | shares compounds with KCNQ2 enhance | hit rate 41% among 2,300 | Tl flux remaining, % of negative control (hits give low values), % at 10 µM | Kir2.1-expressing cells, FluxOR thallium flux fluorescence; hits give low values | AID 2032;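 active means Primary-screen hit whose thallium flux fell at least 3 control SD below untreated wells in both duplicates, with normal baseline fluorescence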;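 further: 0% = blank wells without stimulus and 100% = stimulated no-compound controls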
# HEK293 ctr: counter-screen for Kir2.1 inhibitors: effect in parental HEK293 cells | shares compounds with KCNQ2 enhance | FluxOR thallium flux fluorescence; 0% = unstimulated blank wells | FluxOR signal as % of negative control (100 = no effect), % at 10 µM | hit rate 19% among 2,300 | AID 2105;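 active means dye signal at least 3 control SD above or below untreated wells in both duplicates, raw fluorescence within 3, either direction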;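 further: percent is based on the flux ratio of peak minus minimum fluorescence over baseline F0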
# CHO-K1 Tl ctr: alters thallium flux in parental CHO-K1 cells, KCNQ2 counter-screen; shares compounds with KCNQ2 enhance; FluxOR thallium flux fluorescence; zero = vehicle mean+3SD, 100% = vehicle-minus-blank window; activity increase over 3SD of controls, % at 10 µM; hit rate 43% among 1,200;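 active means signal rise of at least 3 SD above the untreated control mean, in both duplicate wells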;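 further: counter screen of KCNQ2 potentiator hits so any rise reflects channel-independent effects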
# KCNQ1 sel pot: tests whether KCNQ2 potentiators also act on human KCNQ1; shares compounds with KCNQ2 enhance; CHO KCNQ1 stable, FluxOR thallium flux fluorescence; beyond 3SD, as % of vehicle-control signal; activation over 3SD threshold, % at 10 µM; hit rate 28% among 1,200; AID 2283;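 active means fluorescence ratio rise of at least 3 SD of vehicle wells above their mean, in both replicate wells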;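 further: 0% = vehicle mean plus 3 SD and 100% = vehicle minus unstimulated blank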
# KCNQ2 pot confirm: rat KCNQ2 channel potentiator confirmation; potentiation, less the hit threshold, % at 10 µM; hit rate 68% among 1,200; shares compounds with KCNQ2 enhance; CHO-KCNQ2 cells, FluxOR thallium flux fluorescence; AID 2287;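 active means fluorescence ratio rising 3 SD or more over the vehicle control mean in both replicates, plus primary screen hit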;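 further: peak minus minimum thallium fluorescence divided by baseline after K/Tl stimulus; 0% = vehicle mean plus 3 SD and 100% = vehicle minus unstimulated blank difference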
# Kir2-1 sel: tests whether KCNQ2 potentiators also affect mouse Kir2.1; shares compounds with KCNQ2 enhance; HEK293 Kir2.1, FluxOR thallium flux fluorescence; activity over 3SD threshold, % at 10 µM; hit rate 2% among 1,200; AID 2345;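 active means fluorescence ratio rise of at least 3 SD above the vehicle-control mean, seen in both replicates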;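 further: 0% = vehicle mean plus 3 SD and 100% = vehicle minus no-stimulus blank window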
# KCNQ2 W236L MoA: rat KCNQ2 W236L mutant potentiation by KCNQ2 potentiators. shares compounds with KCNQ2 enhance. CHO KCNQ2-W236L, automated patch clamp current. current increase over 3SD of negative controls (%), hits give high values, % at 25 µM. hit rate 10% among 940. AID 2558;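 active means current increase at least 3 SD of the untreated controls above them in both duplicate recordings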
# Numbers without * were called inactive; i = inactive; · = no result shown. Compounds with a hit are over-represented: about 1.6% of the library has one in this group of screens.
SMILES,KCNQ2 block,KCNQ2 enhance,Kir21 confirm,HEK293 ctr,others
Cc1ccc(C)c(-c2cc(C(=O)NCc3cccs3)c3ccccc3n2)c1,i,16*,i,72%*,CHO-K1 Tl ctr=8.2*;KCNQ1 sel pot=-14;KCNQ2 pot confirm=32*;Kir2-1 sel=-37;KCNQ2 W236L MoA=i
CCCCCOc1ccc(Br)cc1/C(C)=N/NC1=NCCN1,i,·,16%*,i,
COC(=O)Cc1ccc(NC(=S)NCCC(C)C)cc1,i,·,·,·,
COc1ccc(F)c(CN(C)CC2CCCN(CCc3ccc(F)cc3)C2)c1 (stereo not given),i,·,31%*,i,
CCn1c(SCC(=O)OCc2ccccc2)nnc1-c1ccco1,i,·,i,i,
O=[N+]([O-])c1ccc(S(=O)(=O)N2CCSC2c2ccco2)cc1 (stereo not given),i,·,·,·,
CCN(CC)S(=O)(=O)c1ccc(OC)c(NC(=O)c2cn(CC)c3nc(C)ccc3c2=O)c1,i,·,·,·,
O=C1ON=C(c2ccccc2)/C1=C/c1ccc(O)cc1,i,·,i,i,
Fc1ccc(-c2cc(C(F)(F)F)nc(-n3cccn3)n2)cc1,i,·,·,·,
C#CCOc1ccccc1C(N)=O,i,1.6,·,·,
CC(C)c1nc(SCC(=O)c2ccc(F)cc2)c2ccccc2n1,i,11*,i,i,CHO-K1 Tl ctr=-9;KCNQ1 sel pot=-4;KCNQ2 pot confirm=36*;Kir2-1 sel=-40;KCNQ2 W236L MoA=i
CCOC(=O)/C(=C/Nc1ccc(F)cc1)[N+](=O)[O-],i,0.85,·,·,
CCS(=O)(=O)c1ccc2oc(SCC(=O)NC(C)C3CC4CCC3C4)nc2c1 (stereo not given),i,10*,i,i,CHO-K1 Tl ctr=-17;KCNQ1 sel pot=-14;KCNQ2 pot confirm=21*;Kir2-1 sel=-37;KCNQ2 W236L MoA=i
CC(C)CCN(C(=O)CCCSc1nc2ccccc2[nH]1)c1c(N)n(Cc2ccccc2)c(=O)[nH]c1=O,i,0.07,·,·,
CCCCCCCCC1=NCCc2c1[nH]c1ccccc21,i,·,20%*,i,
O=C(c1cccc(S(=O)(=O)Nc2ccc(Br)cc2)c1)N1CCC1,i,1.4,·,·,
CC1(C)C2CC=C(/C=N/NC(=S)NCCc3ccccc3)C1C2 (stereo not given),i,5.5*,i,i,CHO-K1 Tl ctr=-15;KCNQ1 sel pot=-16;KCNQ2 pot confirm=-18;Kir2-1 sel=-26
O=C(NCc1ccc2c(c1)OCO2)c1ccc(N2CCCCCC2)c([N+](=O)[O-])c1,i,2.5,·,·,
COc1cc2ncc(S(=O)(=O)c3ccccc3)c(N3CCCC(C)C3)c2cc1OC (stereo not given),i,·,·,·,
CCNC(=S)NNC(=O)CCc1nc2cc(Cl)ccc2n(Cc2ccccc2)c1=O,i,0.23,·,·,
CNC(=O)COc1ncnc2scc(-c3ccc(F)cc3)c12,i,1.6,·,·,
O=[N+]([O-])c1cc(Cl)c(O)c2ncccc12,i,5.7*,i,i,CHO-K1 Tl ctr=-18;KCNQ1 sel pot=66*;KCNQ2 pot confirm=-12;Kir2-1 sel=-21;KCNQ2 W236L MoA=i
CCc1ccc2[nH]c(=O)c(C(c3nnnn3Cc3ccc(OC)cc3)N3CCOCC3)cc2c1 (stereo not given),i,·,·,·,
Cn1nccc1NC(=O)COCC(=O)O,i,0.43,·,·,
COc1ccccc1N1CCN(/N=C/c2ccc([N+](=O)[O-])cc2)CC1,i,·,·,·,
SMILES,KCNQ2 block,KCNQ2 enhance,Kir21 confirm,HEK293 ctr,others
CCCn1c(/N=C/c2ccccc2O)nc2ccccc21,i,1.9,·,·,
COc1cccc(-c2nc(NCC3CCCO3)c3ccccc3n2)c1O (stereo not given),i,·,·,·,
CC(=O)[C@@]1(O)CC[C@H]2[C@@H]3CCC4=CC(=O)CC[C@]4(C)[C@H]3CC[C@@]21C,i,0.03,·,·,
Cn1c(SCc2ccccc2Cl)nc2ccccc21,i,·,·,·,
COc1ccc(S(=O)(=O)N2CCc3ccccc32)cc1OC,i,0.13,52%*,i,
CCC1(CC)NC(=O)N(CC(=O)N2CCN(S(=O)(=O)c3cccc(F)c3)CC2)C1=O,i,·,·,·,
O=C(C[n+]1cc(-c2ccc(Cl)cc2)n2c1CCCCC2)c1ccccc1,i,·,·,·,
CC1=NOC(=O)/C1=C/c1ccc(O)cc1,i,1.9,·,·,
CCC(=Nc1ccccc1O)C1=C(O)CC(c2ccccc2)CC1=O (stereo not given),i,0.29,·,·,
S=c1nc(-c2ccccc2)[nH]c2ccc(Br)cc12,i,29*,i,i,CHO-K1 Tl ctr=-74;KCNQ1 sel pot=21*;KCNQ2 pot confirm=66*;Kir2-1 sel=-18;KCNQ2 W236L MoA=i
CCc1ccc(N(CC(=O)NC2CC2)S(=O)(=O)c2ccc(C)cc2)cc1,i,0.14,·,·,
Cc1ccc(C(C)NC(=O)c2cccs2)cc1C (stereo not given),i,8.5*,i,i,CHO-K1 Tl ctr=-9;KCNQ1 sel pot=13*;KCNQ2 pot confirm=2.3*;Kir2-1 sel=-29;KCNQ2 W236L MoA=i
O=S1(=O)NC[C@]23C[C@H](c4ccc(F)cc4)[C@@H](C[C@@H]21)O3,i,0.25,·,·,
CC(C)c1cc(Br)ccc1OCCCN1C(=O)NC(C)(C)C1=O,i,·,i,i,
O=C(C1=C[C@@H](C2CC2)C[C@@H](OCCCCO)O1)N1CCN(Cc2ccccc2)CC1,i,·,·,·,
CN(c1ccc(O)cc1)S(=O)(=O)c1ccc2ccccc2c1,i,0.65,50%*,i,
COc1ccc(N2CCC(CNC(=O)Nc3ccc(C)c(C)c3)C2)cc1 (stereo not given),i,1.2,·,·,
COc1cc(S(=O)(=O)n2cnc3ccccc32)ccc1Br,i,2.2,·,·,
CCc1ccc(/C(C)=N/NC(=O)CNC(=O)/C=C/c2ccco2)cc1,i,·,·,·,
O=C1NC(c2ccccc2)=C(c2nc3ccccc3s2)C(c2ccc(O)cc2)N1 (stereo not given),i,15*,i,i,CHO-K1 Tl ctr=-20;KCNQ1 sel pot=-1;KCNQ2 pot confirm=11*;Kir2-1 sel=-33;KCNQ2 W236L MoA=i
Cc1ccc(/C=C/C(=O)OCc2nc(N)nc(Nc3ccccc3C)n2)o1,i,6.9*,i,i,CHO-K1 Tl ctr=144*;KCNQ1 sel pot=-6;KCNQ2 pot confirm=2.1*;Kir2-1 sel=-46;KCNQ2 W236L MoA=i
COc1cc(/C=C2\SC(=Nc3ccccc3)N(CCc3c[nH]c4ccccc34)C2=O)ccc1OC(C)C(=O)O (stereo not given),i,·,·,·,
Cc1nc(SCC(=O)N2CCOCC2)c2c(=O)n(C)c(=O)n(C)c2n1,i,1.1,·,·,
